Measured values reported in PubChem BioAssay AID624331 (National Center for Advancing Translational Sciences (NCATS), 2012).
Results filed as inconclusive are left out. A number with no mark means an inactive call. Active and inactive are the calls of the source. Calls come from the whole dose curve; as a rule, active = well fitted activation curve with a large enough effect; inconclusive = small, poorly fitted or top-dose-only effect; inactive = no such curve, though single readings can be large or run the other way.
Potency is the fitted concentration of half-maximal effect.

Experiment: qHTS assay for re-activators of p53 using a Luc reporter: Hit Validation with no p53 Expressed; for activity change, positive = activation: 0% is about no effect
Conditions: p53-null cells, luciferase reporter counter-screen; series mostly up to 46.1 µM; activity change, positive = activation: at the top concentration
Procedure, shortened: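 Counter-screen of primary hits in a cell line not transfected with p53, in Opti-MEM with 10% FBS; compounds at several concentrations (10 mM stock, 1:5; top 46.1 µM in well), 24 h at 37 deg C, 5% CO2. Luminescence read after 10 min with Amplite reagent.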
With O=C(Nn1c(SCc2ccc([N+](=O)[O-])cc2)nc2ccccc2c1=O)c1ccc(F)cc1 the “activity change, positive = activation” value was 24.3%.
With O=C(N/N=C/c1sc(=O)[nH]c1-[n+]1ccc2ccccc2c1)c1ccccc1[O-] the “activity change, positive = activation” value was -12.2%.
With O=C(N/N=C/c1cccs1)c1n[nH]c2c1CCC2 the “activity change, positive = activation” value was -23.2%.
In the case of COc1ccc([N+](=O)[O-])cc1NC(=O)CSCc1ccc(Br)cc1, the “activity change, positive = activation” value is reported as -9.05%.
In the case of O=[N+]([O-])c1ccc(NC(=S)NCCc2ccc(F)cc2)cc1, the “activity change, positive = activation” value is reported as -45.7%.
With CCC(=O)Nc1ccc2oc(-c3cccc(C)c3)nc2c1 the “activity change, positive = activation” value was -15.7%.
With C/C(=C\COc1ccc2ccc(=O)oc2c1)CC[C@@H](O)C(C)(C)O the “activity change, positive = activation” value was -28.7%.
In the case of O=C(c1cccs1)c1coc2ccc(O)cc12, the “activity change, positive = activation” value is reported as 31%.
For COc1ccc(NC(=O)c2ccccc2)cc1, the “activity change, positive = activation” value was 6.54%.
For NC(=O)c1cc2ccc(O)cc2oc1=Nc1ccccc1, the “activity change, positive = activation” value was 0.331%.
With Nc1c(C(=O)c2ccc(Cl)cc2)oc2ccccc12 the “activity change, positive = activation” value was -3.51%.
With CC(=O)N(C)c1ccc(NC(=O)CCN2C(=O)c3ccccc3C2=O)cc1 the “activity change, positive = activation” value was -23.3%.
In the case of O=c1nc2sc3ccccc3n2c(=O)n1-c1cccc(Cl)c1, the “activity change, positive = activation” value is reported as 64.5%.
With CCC(=O)Nc1cccc(NC(=S)NC(=O)c2ccc(Cl)cc2)c1 the “activity change, positive = activation” value was -1.86%.
For CCCOc1ccc(-c2cc3onc(-c4ccccc4)c3c(=O)n2C)cc1, the “activity change, positive = activation” value was 1.56%.
With Cc1ccc(-n2c(C)cc(C(=O)CSc3nnc4ccccn34)c2C)cc1 the Potency was 731 nM (active).
With O=C(OCC(=O)N1CCc2ccccc21)c1ccccc1[N+](=O)[O-] the “activity change, positive = activation” value was 37%.
With CCOc1ccc(NS(=O)(=O)c2ccc(C(=O)NC3CCN(Cc4ccccc4)CC3)cc2)cc1 the “activity change, positive = activation” value was -28.9%.
With c1ccc2cc3c(NCCN4CCOCC4)ccnc3cc2c1 the “activity change, positive = activation” value was -48.5%.
For N#C/C(=C\c1ccc(OCc2ccc(Br)cc2)cc1)C(=O)Nc1cccc(C(=O)O)c1, the “activity change, positive = activation” value was 25.2%.
For CN(C)c1ccc(/C=N/Nc2nncc3ccccc23)cc1, the “activity change, positive = activation” value was 59.1%.
With CC(=O)c1cccc(NS(=O)(=O)N(C)C)c1 the “activity change, positive = activation” value was 0.341%.
For Cn1c(=NC(=O)c2ccco2)sc2cccc(F)c21, the “activity change, positive = activation” value was 33.8%.
In the case of Cc1ccc2c(c1)C(N1CCCC1=O)CC(c1ccco1)N2 (centres undefined), the “activity change, positive = activation” value is reported as 31.7%.
With Cc1ccc(C)c(OCC(O)CN2C(C)CCCC2C)c1 (centres undefined) the “activity change, positive = activation” value was 14.9%.
In the case of O=C(NC(=S)Nc1nc2ccccc2s1)c1ccco1, the “activity change, positive = activation” value is reported as -0.197%.
With Cc1ccc(CSc2nc3ccncc3[nH]2)cc1 the “activity change, positive = activation” value was -58%.
With CCOC(=O)N1CCN(S(=O)(=O)c2ccc(C(=O)NNc3nc4cc(C)cc(C)c4s3)cc2)CC1 the “activity change, positive = activation” value was -4.06%.
For COCCSc1ccccc1C(=O)Nc1cc(C)ccn1, the “activity change, positive = activation” value was 21.8%.
With O=c1oc(CCO)cc2ccc(C#Cc3ccsc3)cc12 the “activity change, positive = activation” value was 4.75%.
For Nc1c(C(=O)CSc2ccccn2)c(=O)[nH]c(=O)n1C1CC1, the “activity change, positive = activation” value was 18.4%.
With Cc1cc(N2CCCCC2)n2ncc(-c3ccc(Cl)cc3)c2n1 the “activity change, positive = activation” value was -11.1%.
For O=C(O)/C=C/c1nc(-c2ccccc2)n2ccccc12, the “activity change, positive = activation” value was -22.9%.
In the case of NS(=O)(=O)c1ccc(CCNCc2cccnc2)cc1, the “activity change, positive = activation” value is reported as -31.2%.
With COc1ccnc(CSC(N)=Nc2ccccc2OC)c1 the “activity change, positive = activation” value was -41.7%.
For O=C(NCC1CCCO1)c1ccc(NC(=O)c2cccc([N+](=O)[O-])c2)cc1 (centres undefined), the “activity change, positive = activation” value was 65.6%.
For Cc1ccccc1Cn1nnc(-c2cccc(C(=O)O)c2)n1, the “activity change, positive = activation” value was -24.8%.
For CCN1CCN(CC(=O)Nc2nc3ccc(C)cc3s2)CC1, the “activity change, positive = activation” value was 15.7%.
In the case of CN(C)c1ccc(CNC2CC(C)(C)NC(C)(C)C2)cc1, the “activity change, positive = activation” value is reported as 24.5%.
